These compounds were tested against Dual specificity protein phosphatase 6 (Homo sapiens) (UniProt Q16828) (assay: DUSP6 inhibitors restoring Erk phosphorylation by chemical complementation, primary imaging in DUSP6-transfected HeLa (AID 609;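 note: phospho-Erk level distribution per well compared with pooled transfected vehicle control wells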)). Conditions: HeLa MKP-3 transfected, phospho-Erk imaging KS statistic; at 10 µM; stronger effect = higher value; cells stimulated with TPA for 15 min.
Chain of Dual specificity protein phosphatase 6 (Homo sapiens) (Q16828 whole entry, looked up): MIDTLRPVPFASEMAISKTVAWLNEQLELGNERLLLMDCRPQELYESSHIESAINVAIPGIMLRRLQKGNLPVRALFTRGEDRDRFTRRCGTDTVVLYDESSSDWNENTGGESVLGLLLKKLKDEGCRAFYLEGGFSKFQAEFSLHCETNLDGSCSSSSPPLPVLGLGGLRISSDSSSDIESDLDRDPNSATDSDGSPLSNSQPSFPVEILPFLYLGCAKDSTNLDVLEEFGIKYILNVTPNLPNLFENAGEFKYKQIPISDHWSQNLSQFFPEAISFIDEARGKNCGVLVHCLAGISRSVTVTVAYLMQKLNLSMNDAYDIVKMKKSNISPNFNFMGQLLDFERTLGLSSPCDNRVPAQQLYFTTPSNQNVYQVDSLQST

inhibition, inactive:
CN1CCN(C2=Nc3cc(Cl)ccc3Nc3ccccc32)CC1 -0.493%
CCN(CC)CCNC(=O)c1ccc(N)cc1 3.59%
CCOC(=O)C(OC(=O)c1sc(=S)n(C)c1C)C(C)=O (configuration not stated) 7.48%
COc1ccc(Cn2ccnc2)cc1Br 18.9%
CC1(C)CC(=O)C=C(N=CC2=C(O)CC(C)(C)CC2=O)C1 9.39%
CC1(C)CC(=O)C(C=N)=C(O)C1 -3.98%
COc1cc(C(=O)Nc2ccccn2)cc(OC)c1OC -2.07%
CN(C)CCCN1c2ccccc2CCc2ccccc21 -12.3%
CC1(C)S[C@@H]2[C@H](NC(=O)[C@H](N)c3ccccc3)C(=O)N2[C@H]1C(=O)O -8.38%
CCOC(=O)C(Oc1ccc(=O)[nH]n1)C(C)=O (configuration not stated) 22.7%
Fc1ccc(C(c2ccc(F)cc2)N2CCN(C/C=C/c3ccccc3)CC2)cc1 23.4%
O=P(Cc1nnco1)(c1ccccc1)c1ccccc1 -3.98%
COc1ccc(OCC(=O)OCCN(C)C)cc1 -10.6%
C=CCNc1nc(C2(C)CC3(CC(C)(C)OC3=O)C(=O)O2)cs1 (configuration not stated) -2.07%
CCCCCOc1ccc(Cl)cc1CN1CCOCC1 11.3%
COC(=O)C1C(=O)NCC1c1ccccc1 (configuration not stated) 49.5%
CC(=O)Oc1oc(-c2ccccc2)nc1/C=N/c1ccccn1 7.48%
NC(N)=Nc1nc(CSCC/C(N)=N/S(N)(=O)=O)cs1 16.8%
CC1(C)CC(=O)C=C(NCCO)C1 20.8%
COc1ccc(-c2coc3cc(O)cc(O)c3c2=O)cc1 10.2%
O=C(NCCO)C1(c2ccccc2)CCCC1 20.8%
COc1cc2nc(N3CCN(C(=O)C4CCCO4)CC3)nc(N)c2cc1OC (configuration not stated) 16.8%
Nc1nc2c(ncn2COCCO)c(=O)[nH]1 3.45%
Cc1cc(N/C=C/C(=O)c2cccc3ccccc23)no1 13.2%
Cc1nnc(NS(=O)(=O)c2ccc(N)cc2)s1 19%
Cc1nc2sc(C)c(C)c2c(=O)o1 -5.89%
CC(=O)O[C@@]12CO[C@@H]1C[C@H](O)[C@@]1(C)C(=O)[C@H](O)C3=C(C)[C@@H](OC(=O)[C@H](O)[C@@H](NC(=O)OC(C)(C)C)c4ccccc4)C[C@](O)([C@@H](OC(=O)c4ccccc4)[C@H]21)C3(C)C -9.66%
CC[C@H]1CN2CCc3cc(OC)c(OC)cc3[C@@H]2C[C@@H]1C[C@H]1NCCc2cc(OC)c(OC)cc21 11.3%
CC1=NS(=O)(=O)c2cc(Cl)ccc2N1 19.2%
O=C(NCC1CCCCN1)c1cc(OCC(F)(F)F)ccc1OCC(F)(F)F (configuration not stated) 15.3%
CC[C@]1(O)C[C@@H]2CN(CCc3c([nH]c4ccccc34)[C@@](C(=O)OC)(c3cc4c(cc3OC)N(C)[C@H]3[C@@](O)(C(=O)OC)[C@H](OC(C)=O)[C@]5(CC)C=CCN6CC[C@]43[C@@H]65)C2)C1 -12.3%
O=C(CCN1CCc2ccccc21)c1ccc2c(c1)OCCO2 -0.159%
O=C(c1ccc(N2C(=O)C3CC=C(Cl)CC3C2=O)cc1)N1CCCCC1 (configuration not stated) 15.1%
COc1ccc([C@@H]2Sc3ccccc3N(CCN(C)C)C(=O)[C@@H]2OC(C)=O)cc1 -4.44%
COc1ccc[nH]c1=O 11.3%
O=C(CCCN1CCC(O)(c2ccc(Cl)cc2)CC1)c1ccc(F)cc1 10.2%
CCn1cc(/C=N/O)c(C)n1 13.2%
CC(C)(C#N)C(C)(C)c1nn[nH]n1 13.2%
O=C(O)c1ccc(COCC(F)(F)C(F)F)o1 5.26%

These compounds were tested against Voltage-gated potassium channel subunit beta-2 (Rattus norvegicus) (UniProt P62483) (assay: KvBeta enzyme negative modulators, primary screen, biochemical, NADPH fluorescence (AID 622;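 active = fluorescence slope higher than the sample average by over 3 SD, cut at about -0.22 in these data, passing the limit was not always enough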;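 note: slope of raw intensity against log time taken from 70 to 1610 s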)). Conditions: recombinant KvBeta, 4-cyanobenzaldehyde reduction, at 10 µM, stronger effect = higher value.
Chain of Voltage-gated potassium channel subunit beta-2 (Rattus norvegicus) (P62483 whole entry, looked up): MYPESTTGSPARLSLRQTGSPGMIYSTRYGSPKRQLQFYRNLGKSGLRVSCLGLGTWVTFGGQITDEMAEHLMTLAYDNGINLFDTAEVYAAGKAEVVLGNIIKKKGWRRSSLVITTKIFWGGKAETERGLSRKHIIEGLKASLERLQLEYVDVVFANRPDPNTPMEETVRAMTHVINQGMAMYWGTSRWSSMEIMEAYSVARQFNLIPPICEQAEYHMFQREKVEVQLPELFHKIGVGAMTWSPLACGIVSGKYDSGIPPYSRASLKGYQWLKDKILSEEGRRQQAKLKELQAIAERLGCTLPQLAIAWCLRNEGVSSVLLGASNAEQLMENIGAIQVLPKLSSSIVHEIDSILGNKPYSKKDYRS

Fluorescence slope, inactive:
CN1CCN(C2=Nc3cc(Cl)ccc3Nc3ccccc32)CC1 -0.457
CCN(CC)CCNC(=O)c1ccc(N)cc1 -0.52
CCOC(=O)C(OC(=O)c1sc(=S)n(C)c1C)C(C)=O (configuration not stated) -0.553
COc1ccc(Cn2ccnc2)cc1Br -0.302
CC1(C)CC(=O)C=C(N=CC2=C(O)CC(C)(C)CC2=O)C1 -0.363
CC1(C)CC(=O)C(C=N)=C(O)C1 -0.384
COc1cc(C(=O)Nc2ccccn2)cc(OC)c1OC -0.398
CN(C)CCCN1c2ccccc2CCc2ccccc21 -0.545
CC1(C)S[C@@H]2[C@H](NC(=O)[C@H](N)c3ccccc3)C(=O)N2[C@H]1C(=O)O -0.459
CCOC(=O)C(Oc1ccc(=O)[nH]n1)C(C)=O (configuration not stated) -0.398
Fc1ccc(C(c2ccc(F)cc2)N2CCN(C/C=C/c3ccccc3)CC2)cc1 -0.463
O=P(Cc1nnco1)(c1ccccc1)c1ccccc1 -0.431
COc1ccc(OCC(=O)OCCN(C)C)cc1 -0.383
C=CCNc1nc(C2(C)CC3(CC(C)(C)OC3=O)C(=O)O2)cs1 (configuration not stated) -0.315
CCCCCOc1ccc(Cl)cc1CN1CCOCC1 -0.434
COC(=O)C1C(=O)NCC1c1ccccc1 (configuration not stated) -0.482
CC(=O)Oc1oc(-c2ccccc2)nc1/C=N/c1ccccn1 -0.383
CC1(C)CC(=O)C=C(NCCO)C1 -0.395
COc1ccc(-c2coc3cc(O)cc(O)c3c2=O)cc1 -0.544
O=C(NCCO)C1(c2ccccc2)CCCC1 -0.406
Nc1nc2c(ncn2COCCO)c(=O)[nH]1 -0.446
Cc1cc(N/C=C/C(=O)c2cccc3ccccc23)no1 -0.396
Cc1nnc(NS(=O)(=O)c2ccc(N)cc2)s1 -0.526
Cc1nc2sc(C)c(C)c2c(=O)o1 -0.39
CC(=O)O[C@@]12CO[C@@H]1C[C@H](O)[C@@]1(C)C(=O)[C@H](O)C3=C(C)[C@@H](OC(=O)[C@H](O)[C@@H](NC(=O)OC(C)(C)C)c4ccccc4)C[C@](O)([C@@H](OC(=O)c4ccccc4)[C@H]21)C3(C)C -0.48
CC[C@H]1CN2CCc3cc(OC)c(OC)cc3[C@@H]2C[C@@H]1C[C@H]1NCCc2cc(OC)c(OC)cc21 -0.553
CC1=NS(=O)(=O)c2cc(Cl)ccc2N1 -0.43
O=C(NCC1CCCCN1)c1cc(OCC(F)(F)F)ccc1OCC(F)(F)F (configuration not stated) -0.495
CC[C@]1(O)C[C@@H]2CN(CCc3c([nH]c4ccccc34)[C@@](C(=O)OC)(c3cc4c(cc3OC)N(C)[C@H]3[C@@](O)(C(=O)OC)[C@H](OC(C)=O)[C@]5(CC)C=CCN6CC[C@]43[C@@H]65)C2)C1 -0.495
O=C(CCN1CCc2ccccc21)c1ccc2c(c1)OCCO2 -0.436
O=C(c1ccc(N2C(=O)C3CC=C(Cl)CC3C2=O)cc1)N1CCCCC1 (configuration not stated) -0.379
COc1ccc([C@@H]2Sc3ccccc3N(CCN(C)C)C(=O)[C@@H]2OC(C)=O)cc1 -0.507
COc1ccc[nH]c1=O -0.41
O=C(CCCN1CCC(O)(c2ccc(Cl)cc2)CC1)c1ccc(F)cc1 -0.485
CCn1cc(/C=N/O)c(C)n1 -0.345
C1CNCCNCCCNCCNC1 -0.454
CC(C)(C#N)C(C)(C)c1nn[nH]n1 -0.468
O=C(O)c1ccc(COCC(F)(F)C(F)F)o1 -0.428
